In the library only some 3.1% were active in any assay of this set; here they are far more common.
PREPL inhibitor: human PREPL enzyme inhibition. Q4J6C6. recombinant PREPL, fluorescence polarization activity-based probe. inhibition, % at 5.96 µM. AID 2751. 0.68% of 320,000 active; in the data active = inhibition above about 43%;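 note: 0% = enzyme with DMSO and 100% = wells lacking enzyme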
MEKK3 PB1 HTS: raises or lowers MEK5 binding to the human MEKK3 PB1 domain | bead-based flow cytometry, Alexa488-MEK5 binding to MEKK3; actives lie on both sides; 0 = blocked by unlabeled MEK5, 100 = vehicle | 1.4% of 290,000 active | binding response (% of control), % at 10 µM;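 active = binding response more than 3 SD above or below the average of its plate-row segment, actives on both sides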;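 note: Alexa488 bead fluorescence after subtracting the streptavidin-only scavenger bead signal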
UBC13 inh: human UBC13 polyubiquitination inhibition; inhibition, % at 20 µM; UBC13 polyubiquitin chain formation, TR-FRET; AID 485273; 0.47% of 330,000 active; P61088; in the data active = inhibition above about 45%, passing the limit was not always enough
MEKK2 WT-MEK5: raises or lowers MEK5 binding to wildtype human MEKK2 PB1 domain; binding response (% of control), % at 10 µM; 1.1% of 290,000 active; bead flow cytometry, Alexa488-MEK5 binding to MEKK2 WT; actives lie on both sides; in the data active = binding response below about 67% or above about 130%
MEKK2mut PB1 HTS: signal of MEK5 binding to mutant human MEKK2 PB1 domain; AID 1530; percent response, % at 10 µM; bead flow cytometry, Alexa488-MEK5 binding to MEKK2 mutant; 0.35% of 290,000 active; in the data active = percent response above about 24%, passing the limit was not always enough
ATG4B inh: inhibitors of human ATG4B cysteine protease; Q9Y4P1; ATG4B cleavage of LC3-PLA2, NBD-HPC fluorescence, 1 h; inhibition, % at 8.33 µM; 0.51% of 340,000 active; AID 504462; in the data active = inhibition above about 40%
Target sequence (Q9Y4P1 whole entry, looked up): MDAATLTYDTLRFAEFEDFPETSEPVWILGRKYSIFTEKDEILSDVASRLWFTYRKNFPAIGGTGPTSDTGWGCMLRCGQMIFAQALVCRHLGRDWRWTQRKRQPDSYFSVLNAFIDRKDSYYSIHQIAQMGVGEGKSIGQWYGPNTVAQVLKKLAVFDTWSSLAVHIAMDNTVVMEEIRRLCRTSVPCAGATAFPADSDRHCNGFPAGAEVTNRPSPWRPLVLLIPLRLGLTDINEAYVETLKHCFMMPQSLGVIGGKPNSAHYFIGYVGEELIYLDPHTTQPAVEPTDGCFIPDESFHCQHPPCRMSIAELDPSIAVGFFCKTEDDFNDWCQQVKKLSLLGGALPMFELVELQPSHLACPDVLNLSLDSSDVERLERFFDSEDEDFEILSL
MEKK2wt confirm: raises or lowers MEK5 binding to wildtype human MEKK2, retest; 2.4% of 5,900 active; bead flow cytometry, Alexa488-MEK5 binding to MEKK2 WT; actives lie on both sides; shares compounds with MEKK3 PB1 HTS; binding response (% of control), % at 10 µM; AID 1892; in the data active = binding response below about 16% or above about 210%; inactive = in between
MEKK2mut confirm: signal of MEK5 binding to mutant human MEKK2, retest | shares compounds with MEKK3 PB1 HTS | bead flow cytometry, Alexa488-MEK5 binding to MEKK2 mutant | percent response, % at 10 µM | 2% of 5,900 active | AID 1893; in the data active = percent response mostly above about 71%, no sharp cut-off; inactive = mostly below about 38%;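 note: higher means compound restores mutant binding toward wildtype level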
MEKK3 confirm: confirmation of inhibitors of MEK5 binding to human MEKK3; 1.8% of 5,900 active; binding response (% of control), % at 10 µM; bead flow cytometry, Alexa488-MEK5 binding to MEKK3; hits give low values; shares compounds with MEKK3 PB1 HTS; AID 1894;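 active = binding response below 72% of control, or above a set upper limit, though filed actives all read lower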;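 note: 100% = DMSO only wells and 0% = binding blocked by excess unlabeled MEK5; lower values mean stronger disruption of MEK5 binding to MEKK3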
* hit, by the source's call; [ ] = remark or other dose.

Screening O=C(NC1CCCN(Cc2ccccc2F)C1)C1CCC1 (stereo not given) returned PREPL inhibitor 1, MEKK3 PB1 HTS 99, UBC13 inh 0, MEKK2 WT-MEK5 104, MEKK2mut PB1 HTS 0 and ATG4B inh -12.
`C=CCNC(=O)c1c(Cl)nc(C)c([N+](=O)[O-])c1C` gave PREPL inhibitor 4, MEKK3 PB1 HTS 155*, UBC13 inh -6, MEKK2 WT-MEK5 112, MEKK2mut PB1 HTS 2, ATG4B inh -1, MEKK2wt confirm 97, MEKK2mut confirm -1 and MEKK3 confirm 100.
N#CCCN(Cc1cccs1)C(=O)Nc1ccccc1 was read as PREPL inhibitor -6, MEKK3 PB1 HTS 99, UBC13 inh 7, MEKK2 WT-MEK5 96, MEKK2mut PB1 HTS -2 and ATG4B inh -7.
COc1ccc(NC(=O)c2cc(C)no2)cc1Cl was read as PREPL inhibitor 13, MEKK3 PB1 HTS 94, UBC13 inh -8, MEKK2 WT-MEK5 88, MEKK2mut PB1 HTS -11 and ATG4B inh 4.
`COc1ccc(NS(=O)(=O)c2cc([N+](=O)[O-])ccc2NN=Cc2ccccc2OCC(=O)O)cc1` gave PREPL inhibitor 17, UBC13 inh -51 and ATG4B inh -39.
`CCCN1CCC(=O)N(CCSc2ccc(NC(C)=O)cc2)CC1` gave PREPL inhibitor 1, MEKK3 PB1 HTS 71*[inhibitor], UBC13 inh 3, MEKK2 WT-MEK5 108, MEKK2mut PB1 HTS 1, ATG4B inh -6, MEKK2wt confirm 98, MEKK2mut confirm -4 and MEKK3 confirm 97.
O=C(/C=C/c1cc[n+](CC(=O)c2ccc3cccc4c3c2CC4)cc1)c1ccc2cccc3c2c1CC3 was read as PREPL inhibitor -33, MEKK3 PB1 HTS 70*[inhibitor], UBC13 inh 51*, MEKK2 WT-MEK5 102, MEKK2mut PB1 HTS 13, ATG4B inh 32, MEKK2wt confirm 152, MEKK2mut confirm 32 and MEKK3 confirm 93.
For O=C(NC1CCN(Cc2ccccc2)CC1)c1cccc(S(=O)(=O)Nc2ccc(F)cc2)c1 the results were PREPL inhibitor 6, UBC13 inh 6 and ATG4B inh -7.
O=C(Nc1cccc2cccnc12)c1ccc(Cl)cc1Cl was read as PREPL inhibitor 4, MEKK3 PB1 HTS 92, UBC13 inh 3, MEKK2 WT-MEK5 90, MEKK2mut PB1 HTS -5 and ATG4B inh -3.
Screening Cc1ccccc1C(=O)Nc1nc2c(C)csc2c(=O)s1 returned PREPL inhibitor 19, MEKK3 PB1 HTS 128*, UBC13 inh 12, MEKK2 WT-MEK5 107, MEKK2mut PB1 HTS 25, ATG4B inh 5, MEKK2wt confirm 94, MEKK2mut confirm -10 and MEKK3 confirm 97.
O=C(CSc1cccc(C(F)(F)F)c1)NC(=O)c1ccccc1 was read as PREPL inhibitor -23, MEKK3 PB1 HTS 146*, UBC13 inh -5, MEKK2 WT-MEK5 104, MEKK2mut PB1 HTS 0, ATG4B inh 2, MEKK2wt confirm 111, MEKK2mut confirm 8 and MEKK3 confirm 111.
`COc1ccc(Cl)cc1NC(=O)NCC1CCN(C(=O)OC(C)(C)C)CC1` gave PREPL inhibitor 1, MEKK3 PB1 HTS 128*, UBC13 inh -4, MEKK2 WT-MEK5 118, MEKK2mut PB1 HTS 28, ATG4B inh -7, MEKK2wt confirm 100, MEKK2mut confirm -10 and MEKK3 confirm 98.

High-throughput results (PubChem)
